Screening results (PubChem)
TDP1 block = TDP1 (human) enzyme inhibition | Q9NUW8 | recombinant TDP1, AlphaScreen DNA substrate cleavage | actives 0.28% (n = 350,000) | Potency, µM (series often up to 130 µM), inactives show top-dose activity change, negative = inhibition, hits mostly inhibitors | AID 485290; also: potency is read from the fitted curve at half-maximal effect; nearly all actives have a fitted effect of over 40% in size
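Compounds were preincubated with Tdp1 (1 nM final) for 15 min at room temperature before substrate (15 nM final) started a 5 min reaction; beads (10 ug/ml final) were then added for 10 min before AlphaScreen detection.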
IL1B secr inh = inflammasome signaling inhibition, IL-1 beta readout; actives 4.7% (n = 360,000); THP-1 LPS/ATP IL-1B secretion, AlphaLISA, 16 h; active compounds read low; AID 743279; activity change, % at 57.5 µM; in the data active = activity change below about -50%; inconclusive = mostly about -30% to -49%
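THP-1 cells pretreated 1 hr with compounds (up to 57.5 uM final), then stimulated with LPS (250 ng/mL final) plus ATP (1.25 mM final); secreted IL-1B measured by AlphaLISA after 16 hr, decreased signal indicating inhibition.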
CtBP-E1A inh = inhibitors of CtBP/E1A interaction; AlphaScreen GST-E1A/His-CtBP binding, 1536-well; active compounds read low; actives 0.49% (n = 340,000); activity change, % (no concentration beside the values); in the data active = activity change below about -65%; inconclusive = mostly about -30% to -63%
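Homogeneous bead-based format: GST-tagged E1A captured on glutathione donor beads, His-tagged CtBP on nickel acceptor beads; compounds precede bead addition by 2 h at 37 °C.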
DT40 TDP1 no CPT = qHTS for Inhibitors of human tyrosyl-DNA phosphodiesterase 1 (TDP1): qHTS in cells in absence of CPT | DT40 Tdp1-/- hTDP1 cells, no CPT, ATP luminescence, 48 h | Potency, µM (doses to about 46.2 µM), for inactives: at the highest dose activity change, negative = growth inhibition, actives largely listed as inhibitors | actives 15% (n = 420,000); also: potency is read from the fitted curve at half-maximal effect; nearly all actives have a fitted effect of over 55% in size
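Compound effects on proliferation are scored in DT40 Tdp1-/-;hTDP1 cells in the absence of CPT. ATP levels (CellTiter-Glo luminescence) are recorded after a ≥48 hr, 37 °C incubation.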
TDP1 cell CPT = DT40-hTDP1 cell growth loss with CPT | Potency, µM (titrated, usually from 46.2 µM), without a hit: at the highest dose activity change, negative = growth inhibition, hits mostly inhibitors | actives 12% (n = 420,000) | chicken DT40 Tdp1-/-;hTDP1 cells + 20 nM CPT, ATP luminescence, 48 h; also: potency is read from the fitted curve at half-maximal effect; nearly all actives have a fitted effect of over 55% in size
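Cell growth measured by CellTiter-Glo luminescence after a minimum 48 h, 37 C compound exposure with 20 nM CPT in Tdp1-knockout DT40 cells stably expressing hTDP1, seeded 400/well; qHTS titration format.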
Six1-Eya2 inh = blocks human Six1 binding to Eya2. Q15475+O00167. AlphaScreen GST-Six1/His-Eya2 binding, biochemical; active compounds read low. activity change, % (test concentration not listed). actives 0.56% (n = 360,000); in the data active = activity change below about -65%; inconclusive = mostly about -30% to -63%
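AlphaScreen luminescence read after one hour at 37 °C in darkness. Pin-transferred compounds met GST-Six1 and His-Eya2 protein (5X stock 250 nM/500 nM) plus glutathione donor and Ni-chelate acceptor beads (5X, 50 ug/mL).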
Starred values were filed as active, the others as inactive; ? = inconclusive; . = no result given; [ ] = dose if it differs, or a comment. A selection: hits, their analogues and other compounds. The true share with any hit is near 18%. Unless noted, calls follow the shape of the dose curve; as a rule, active = well fitted curve in the direction sought with a large enough effect; inconclusive = small, poorly fitted or top-dose-only effect, or another doubt; inactive = no such curve, though single readings can be large; an effect the other way counts as inactive or inconclusive. % is scaled to controls: 0 for no effect and ±100 for the full control effect.

SMILES	TDP1 block	IL1B secr inh	CtBP-E1A inh	DT40 TDP1 no CPT	TDP1 cell CPT	Six1-Eya2 inh
COc1ccc(Nc2nc(N)c([N+](=O)[O-])c(NCCO)n2)cc1	.	.	-26	-24%	-2%	-29
CNc1cccc(-c2cccc(O)c2)n1	.	-19	0	-8%	4%	-2
CC(C)c1ccc(C2c3c(-c4ccccc4O)n[nH]c3C(=O)N2Cc2ccncc2)cc1 (stereo not given)	7%	.	.	?	?	.
COc1ccc(C(CNC(=O)COc2ccc(F)cc2Br)N2CCCC2)cc1 (stereo not given)	0%	-54*	-2	?	?	0
CCOC(=O)Cn1nnc2c(sc3nc4c(c(-c5ccc(Cl)cc5)c32)CCC4)c1=O	2%	6	2	16µM*	?	-4
O=C(/C=C/c1ccccc1)NC(NC(=S)Nc1cccc2cccnc12)C(Cl)(Cl)Cl (stereo not given)	9%	.	.	.	.	.
Cc1cnc(SCC2CCCO2)nc1C1CCCN(Cc2nc(-c3ccccc3)cs2)C1 (stereo not given)	.	.	.	?	-1%[9.04 µM]	.
CCN(CC)c1nc(C)c(C(=S)Nc2cc([N+](=O)[O-])ccc2Cl)s1	3%	-14	-9	-19%	1%	-4
CCCCNC(=S)NNC(=O)CCn1cc(C)cn1	0%	-1	-5	-22%	-12%	-4
COc1ccc(CN2CC(C(=O)NCCCN3CCN(C)CC3)CC2=O)cc1 (stereo not given)	-3%	0	2	-2%	1%	5
O=[N+]([O-])c1ccc(C=Nc2cccc3ccccc23)s1	8%	-97*	-70*	21µM*	21µM*	?
CN(C[C@H](Cc1ccccc1)N(C[C@H](CC1CCCCC1)N(CCc1ccccc1)N=O)N=O)N=O	3%	11	1	?	26µM*	-6
O=C(NCCC1=CCCCC1)c1cc(S(=O)(=O)N2CCCCC2)ccc1Cl	.	7	6	?	?	-2
COc1cc(CNCCN(C)C)c(Br)cc1OC1CCCC1	.	0	.	?	18µM*	-3
O=C(NCC1CCN(Cc2cccc(Cl)c2)CC1)Nc1ccccc1Cl	.	-83*	0	?	-21%	-10
O=C(Nc1ccc(S(=O)(=O)N2CCCC2)cc1)c1ccc2c(=O)n3c(nc2c1)CCCCC3	0%	-5	-10	16µM*	?	0
CCCc1cc2c(cc1NC(=O)c1ccccc1Cl)OCO2	6%	-12	-3	-24%	-20%	5
C=C(C(C)=O)C(O)/C=C/c1ccco1 (stereo not given)	11µM*	.	.	.	.	.
O=C(NN=C1CCCC1)c1cc(Cl)cc(Cl)c1O	6%	8	-4	12%	-9%	-16
COc1ccc2nc(NN=C(C)c3ccccn3)cc(C)c2c1	.	-102*	?	2.9µM*	1.6µM*	-89*
CC1(C)CC(NC(=O)c2ccc(F)cc2)CC(C)(C)N1	.	-1	2	6%	1%	4
COc1ccc(C(=O)NNC(=S)NC(=O)c2ccc(Cl)cc2)cc1	.	68	3	23µM*	?	1
O=C(O)CSc1c2c(nc3cc(C(=O)Nc4ccc(F)c(Cl)c4)ccc13)CCCC2	56µM*	1	.	-9%	-2%	6
Oc1ccc(-c2onc(C(F)(F)F)c2-c2cscn2)c(O)c1	0%	10	0	21µM*	?	7
